Measured values published in PubChem BioAssay AID942 (National Center for Advancing Translational Sciences (NCATS), 2007).
Records with an inconclusive call do not appear. The source made the active and inactive calls. Calls follow the shape of the full dose curve.

Test: Confirmation Concentration-Response Assay for Anthrax Lethal Toxin Internalization
Settings: FRET ratio (460/530 nm); series mostly up to 46.1 µM; activity change, negative = inhibition: at the top concentration

Row | Structure (SMILES) | activity change, negative = inhibition | Potency
1 | COc1ccc2c(c1OC)C(=O)OC2CC(=O)c1ccc2c(c1)OCO2 (stereo unspecified) | -21.2% (inactive) | –
2 | COc1cc([C@@H]2c3cc4c(cc3[C@H](O)[C@H]3COC(=O)[C@H]23)OCO4)cc(OC)c1OC | – | 0.794 µM (active)
3 | COc1ccc(Cl)cc1C(=O)Nc1ccc([N+](=O)[O-])cc1Cl | -44.4% (inactive) | –
4 | O=C(Nc1ccc([N+](=O)[O-])cc1Cl)c1ccccc1O | – | 6.31 µM (active)
5 | COc1cc2c(OC(C)=O)c3c(c(-c4ccc5c(c4)OCO5)c2cc1OC)C(=O)OC3 | – | 0.0398 µM (active)
6 | Cc1ccc2oc(=O)c3cnn(CC(=O)Nc4ccccc4N4CCN(C)CC4)c3c2c1 | – | 2 µM (active)
7 | Cc1ccc2c(c1)-c1c(cnn1CC(=O)Nc1ccccc1N1CCN(C)CC1)CO2 | – | 3.98 µM (active)
8 | Cc1ccc2oc(=O)c3cnn(CC(=O)N4CCN(c5ccccc5)CC4)c3c2c1 | – | 5.01 µM (active)
9 | O=C(Nc1ccc([N+](=O)[O-])cc1Cl)c1cc(Br)ccc1O | – | 0.794 µM (active)
10 | COc1cc2c(O)c3c(c(-c4ccc5c(c4)OCO5)c2cc1OC)C(=O)OC3 | – | 0.0501 µM (active)
11 | COc1ccc2c(c1OC)C(=O)OC2c1ccc(O)cc1 (stereo unspecified) | -11.6% (inactive) | –
12 | O=C(Nc1c(Cl)cc([N+](=O)[O-])cc1Cl)c1cc(Cl)cc(Cl)c1O | – | 10 µM (active)
13 | COc1cc([C@@H]2c3cc4c(cc3[C@H](OC(C)=O)[C@H]3COC(=O)[C@H]23)OCO4)cc(OC)c1OC | – | 0.794 µM (active)
14 | O=C(Nc1ccc([N+](=O)[O-])cc1Cl)c1cc(Cl)cc(Cl)c1O | – | 3.98 µM (active)
15 | COc1ccc(C2C3=C(COC3=O)Oc3cc4c(cc32)OCO4)cc1OC (stereo unspecified) | -26.6% (inactive) | –
16 | Nc1ccc(NC(=O)c2cc(Cl)ccc2O)c(Cl)c1 | 6.15% (inactive) | –
